From the supplement of paper PMC11732987, “Enantioselective OTUD7B fragment discovery through chemoproteomics screening and high-throughput optimisation” (Communications Chemistry, 2025)

Tests used:
ALG13 = target: T1, ALG13 (UniProt Q9NP73); experiment: log2 ratio of Biotin-Ahx-Ub-VS probe labelling (fragment/DMSO); higher = less target engagement (more negative = stronger competition), active = hit call of the paper (q ≤ 0.05, log2 ratio ≤ -1); settings: compound concentration: 200 uM; treatment time: 3 h
T1 sequence (whole entry): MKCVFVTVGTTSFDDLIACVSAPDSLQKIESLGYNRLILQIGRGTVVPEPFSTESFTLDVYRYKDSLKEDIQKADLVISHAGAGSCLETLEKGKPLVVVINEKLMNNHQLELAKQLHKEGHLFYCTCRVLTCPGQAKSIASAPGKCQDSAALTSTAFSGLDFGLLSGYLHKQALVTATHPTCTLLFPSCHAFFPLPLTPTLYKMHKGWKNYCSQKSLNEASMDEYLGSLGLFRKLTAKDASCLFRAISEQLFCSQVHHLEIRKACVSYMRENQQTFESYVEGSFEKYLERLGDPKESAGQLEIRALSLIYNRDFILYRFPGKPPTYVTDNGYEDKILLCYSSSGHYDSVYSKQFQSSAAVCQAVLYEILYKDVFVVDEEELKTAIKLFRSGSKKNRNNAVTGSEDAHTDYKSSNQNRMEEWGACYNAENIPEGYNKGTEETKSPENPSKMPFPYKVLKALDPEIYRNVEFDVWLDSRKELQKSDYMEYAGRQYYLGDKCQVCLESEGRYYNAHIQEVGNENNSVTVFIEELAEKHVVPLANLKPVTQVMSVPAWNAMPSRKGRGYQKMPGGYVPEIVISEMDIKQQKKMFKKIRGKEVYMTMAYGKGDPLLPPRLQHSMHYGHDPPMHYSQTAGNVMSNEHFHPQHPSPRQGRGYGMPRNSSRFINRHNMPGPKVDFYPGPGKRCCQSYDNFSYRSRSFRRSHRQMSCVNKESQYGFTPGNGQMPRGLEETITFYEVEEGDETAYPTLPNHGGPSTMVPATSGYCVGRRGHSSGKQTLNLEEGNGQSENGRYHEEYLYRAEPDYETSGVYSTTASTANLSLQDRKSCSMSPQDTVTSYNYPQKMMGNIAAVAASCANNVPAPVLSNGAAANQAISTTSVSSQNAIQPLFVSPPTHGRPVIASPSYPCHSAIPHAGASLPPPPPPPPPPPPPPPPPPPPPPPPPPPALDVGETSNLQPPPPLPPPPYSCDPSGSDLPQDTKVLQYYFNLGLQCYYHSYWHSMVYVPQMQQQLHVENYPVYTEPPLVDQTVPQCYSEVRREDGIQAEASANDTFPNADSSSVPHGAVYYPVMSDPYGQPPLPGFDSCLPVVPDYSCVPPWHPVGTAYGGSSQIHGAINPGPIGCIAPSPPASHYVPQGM
Procedure, shortened: (§1)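 Fragment (200 µM) or vehicle was incubated for 3 h with triplicate HEK293T lysate samples of 495 µg, which were then treated with Biotin-Ahx-Ub-VS at 0.5 µM final for 1 h. Labelled DUBs were enriched on NeutrAvidin, digested with LysC and trypsin, and analysed by diaPASEF LC-MS/MS. Values are average log2 fragment/vehicle ratios from an unpaired t-test on global-median-normalised Spectronaut label-free quantities, using proteins with ≥2 unique peptides.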

ATXN3 = ATXN3 (UniProt P54252); experiment: as above; settings: compound concentration: 200 uM; treatment time: 3 h
Chain of ATXN3 (P54252 whole entry): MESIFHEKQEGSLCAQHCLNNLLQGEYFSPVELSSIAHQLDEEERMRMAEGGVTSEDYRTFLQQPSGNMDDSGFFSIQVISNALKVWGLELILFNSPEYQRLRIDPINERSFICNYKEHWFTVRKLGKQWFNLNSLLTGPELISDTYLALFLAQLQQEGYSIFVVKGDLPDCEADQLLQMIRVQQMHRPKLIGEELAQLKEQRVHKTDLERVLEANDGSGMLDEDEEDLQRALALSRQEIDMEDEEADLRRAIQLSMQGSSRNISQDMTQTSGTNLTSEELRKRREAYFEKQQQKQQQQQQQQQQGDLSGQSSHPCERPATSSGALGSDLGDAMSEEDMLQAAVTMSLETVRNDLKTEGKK
Procedure, shortened: as §1

BAP1 = target: T2, BAP1 (UniProt Q92560); experiment: as above; settings: compound concentration: 200 uM; treatment time: 3 h
T2 sequence (whole entry): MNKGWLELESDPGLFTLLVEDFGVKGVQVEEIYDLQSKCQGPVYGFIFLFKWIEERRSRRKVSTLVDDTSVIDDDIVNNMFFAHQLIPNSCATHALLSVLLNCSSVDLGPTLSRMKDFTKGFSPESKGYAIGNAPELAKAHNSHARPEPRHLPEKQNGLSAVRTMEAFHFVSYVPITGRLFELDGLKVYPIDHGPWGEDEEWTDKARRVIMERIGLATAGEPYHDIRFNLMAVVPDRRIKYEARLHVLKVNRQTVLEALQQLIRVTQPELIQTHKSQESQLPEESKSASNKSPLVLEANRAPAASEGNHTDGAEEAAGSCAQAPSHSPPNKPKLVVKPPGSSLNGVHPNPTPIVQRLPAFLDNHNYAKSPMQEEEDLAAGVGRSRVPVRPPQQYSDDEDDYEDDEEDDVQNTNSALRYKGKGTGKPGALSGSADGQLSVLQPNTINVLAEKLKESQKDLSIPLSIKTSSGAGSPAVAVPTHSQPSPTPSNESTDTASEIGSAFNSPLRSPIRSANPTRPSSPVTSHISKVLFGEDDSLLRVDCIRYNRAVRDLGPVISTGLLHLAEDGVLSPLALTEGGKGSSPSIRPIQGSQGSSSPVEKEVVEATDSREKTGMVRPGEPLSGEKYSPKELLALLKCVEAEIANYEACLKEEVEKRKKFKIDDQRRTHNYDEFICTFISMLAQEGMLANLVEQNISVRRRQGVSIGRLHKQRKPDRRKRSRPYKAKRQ
Procedure, shortened: as §1

EIF3F = EIF3F (UniProt O00303); experiment: as above; settings: compound concentration: 200 uM; treatment time: 3 h
Chain of EIF3F (O00303 whole entry): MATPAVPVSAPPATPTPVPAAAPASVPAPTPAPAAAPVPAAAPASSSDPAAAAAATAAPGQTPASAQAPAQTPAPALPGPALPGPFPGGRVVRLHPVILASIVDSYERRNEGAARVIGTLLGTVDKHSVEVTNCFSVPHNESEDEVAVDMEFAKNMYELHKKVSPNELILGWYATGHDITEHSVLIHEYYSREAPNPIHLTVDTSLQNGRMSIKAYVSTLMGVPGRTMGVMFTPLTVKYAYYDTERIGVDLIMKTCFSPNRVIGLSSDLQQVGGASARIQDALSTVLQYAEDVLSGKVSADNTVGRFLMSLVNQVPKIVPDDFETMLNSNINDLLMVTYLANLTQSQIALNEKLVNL
Procedure, shortened: as §1

EIF3H = EIF3H (UniProt O15372); experiment: as above; settings: compound concentration: 200 uM; treatment time: 3 h
Chain of EIF3H (O15372 whole entry): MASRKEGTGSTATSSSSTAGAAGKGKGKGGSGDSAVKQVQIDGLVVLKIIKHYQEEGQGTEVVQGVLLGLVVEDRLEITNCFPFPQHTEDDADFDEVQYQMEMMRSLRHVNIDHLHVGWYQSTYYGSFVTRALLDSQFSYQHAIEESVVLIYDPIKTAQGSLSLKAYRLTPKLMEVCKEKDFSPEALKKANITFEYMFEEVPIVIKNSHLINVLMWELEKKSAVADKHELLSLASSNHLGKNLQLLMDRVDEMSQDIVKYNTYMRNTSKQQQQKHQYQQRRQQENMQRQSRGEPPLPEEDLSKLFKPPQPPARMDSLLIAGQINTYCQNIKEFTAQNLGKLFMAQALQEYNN
Procedure, shortened: as §1

FAM105A = target: T3, FAM105A (UniProt Q9NUU6); experiment: as above; settings: compound concentration: 200 uM; treatment time: 3 h
T3 sequence (whole entry): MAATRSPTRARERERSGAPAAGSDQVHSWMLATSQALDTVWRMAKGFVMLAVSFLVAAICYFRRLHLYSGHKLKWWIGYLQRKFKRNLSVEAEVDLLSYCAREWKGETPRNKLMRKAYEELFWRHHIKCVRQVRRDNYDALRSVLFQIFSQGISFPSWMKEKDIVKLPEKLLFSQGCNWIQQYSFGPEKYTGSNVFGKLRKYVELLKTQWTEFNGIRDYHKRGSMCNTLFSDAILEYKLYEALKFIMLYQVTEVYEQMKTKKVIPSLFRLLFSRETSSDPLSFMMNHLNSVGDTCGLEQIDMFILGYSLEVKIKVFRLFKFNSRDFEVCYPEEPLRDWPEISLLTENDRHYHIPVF
Procedure, shortened: as §1

OTUB1 = OTUB1 (UniProt Q96FW1); experiment: as above; settings: compound concentration: 200 uM; treatment time: 3 h
Chain of OTUB1 (Q96FW1 whole entry): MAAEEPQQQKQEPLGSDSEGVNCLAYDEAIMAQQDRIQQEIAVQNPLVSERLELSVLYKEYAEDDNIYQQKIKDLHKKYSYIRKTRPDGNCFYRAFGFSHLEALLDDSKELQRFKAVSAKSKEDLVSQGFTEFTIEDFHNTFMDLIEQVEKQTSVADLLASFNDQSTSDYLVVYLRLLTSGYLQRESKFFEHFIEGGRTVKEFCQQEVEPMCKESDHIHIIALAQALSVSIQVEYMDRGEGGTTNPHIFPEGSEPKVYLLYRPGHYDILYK
Procedure, shortened: as §1

OTUD4 = target: T4, OTUD4 (UniProt Q01804); experiment: as above; settings: compound concentration: 200 uM; treatment time: 3 h
T4 sequence (whole entry): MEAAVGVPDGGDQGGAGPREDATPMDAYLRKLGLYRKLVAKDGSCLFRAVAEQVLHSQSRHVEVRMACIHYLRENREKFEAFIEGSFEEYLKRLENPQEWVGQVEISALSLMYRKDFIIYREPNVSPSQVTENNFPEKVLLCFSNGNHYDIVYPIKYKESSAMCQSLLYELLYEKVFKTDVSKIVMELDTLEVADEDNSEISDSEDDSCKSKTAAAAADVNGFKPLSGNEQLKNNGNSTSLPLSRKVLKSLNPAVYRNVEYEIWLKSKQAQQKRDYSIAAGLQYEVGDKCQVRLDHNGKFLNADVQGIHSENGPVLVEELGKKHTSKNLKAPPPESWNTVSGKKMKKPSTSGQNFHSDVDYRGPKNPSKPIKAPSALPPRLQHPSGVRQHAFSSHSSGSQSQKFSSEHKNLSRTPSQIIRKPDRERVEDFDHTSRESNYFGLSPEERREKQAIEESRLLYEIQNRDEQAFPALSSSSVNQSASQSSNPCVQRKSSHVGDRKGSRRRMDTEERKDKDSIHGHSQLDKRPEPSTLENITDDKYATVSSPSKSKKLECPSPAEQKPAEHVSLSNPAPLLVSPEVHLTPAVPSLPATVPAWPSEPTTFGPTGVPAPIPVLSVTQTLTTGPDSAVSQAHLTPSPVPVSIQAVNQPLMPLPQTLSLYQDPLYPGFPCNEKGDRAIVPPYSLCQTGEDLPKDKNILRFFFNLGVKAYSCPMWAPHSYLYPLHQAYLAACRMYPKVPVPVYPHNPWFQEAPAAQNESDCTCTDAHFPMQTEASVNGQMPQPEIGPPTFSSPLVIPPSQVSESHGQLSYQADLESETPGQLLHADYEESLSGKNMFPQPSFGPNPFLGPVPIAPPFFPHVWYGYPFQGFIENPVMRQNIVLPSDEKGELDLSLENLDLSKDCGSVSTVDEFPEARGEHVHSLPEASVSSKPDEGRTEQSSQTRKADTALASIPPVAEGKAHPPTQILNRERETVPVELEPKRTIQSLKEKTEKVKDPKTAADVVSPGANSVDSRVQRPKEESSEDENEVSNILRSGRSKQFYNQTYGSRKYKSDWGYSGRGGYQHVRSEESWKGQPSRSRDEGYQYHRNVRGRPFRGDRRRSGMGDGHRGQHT
Procedure, shortened: as §1

OTUD5 = target: T5, OTUD5 (UniProt Q96G74); experiment: as above; settings: compound concentration: 200 uM; treatment time: 3 h
T5 sequence (whole entry): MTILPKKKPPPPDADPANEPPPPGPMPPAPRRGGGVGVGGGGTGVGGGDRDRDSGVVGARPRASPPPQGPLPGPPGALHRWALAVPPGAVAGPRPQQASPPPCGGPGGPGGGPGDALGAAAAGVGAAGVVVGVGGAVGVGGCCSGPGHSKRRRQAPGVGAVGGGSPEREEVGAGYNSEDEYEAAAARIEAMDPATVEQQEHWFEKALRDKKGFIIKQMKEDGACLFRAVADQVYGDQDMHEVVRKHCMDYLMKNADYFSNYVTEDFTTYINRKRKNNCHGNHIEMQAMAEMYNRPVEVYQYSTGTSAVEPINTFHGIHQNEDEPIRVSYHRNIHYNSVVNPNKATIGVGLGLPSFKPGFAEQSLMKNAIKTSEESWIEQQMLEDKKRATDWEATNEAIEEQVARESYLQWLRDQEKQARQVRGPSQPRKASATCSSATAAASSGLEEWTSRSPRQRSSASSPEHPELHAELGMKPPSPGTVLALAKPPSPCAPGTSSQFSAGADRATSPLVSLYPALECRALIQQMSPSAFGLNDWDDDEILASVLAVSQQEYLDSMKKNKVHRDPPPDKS
Procedure, shortened: as §1

USP38 = target: T6, USP38 (UniProt Q8NB14); experiment: log2 ratio of Biotin-Ahx-Ub-VS probe labelling (compound/DMSO); higher = less target engagement, active = hit call of the paper (q ≤ 0.05, log2 ratio ≤ -1); settings: treatment time: 3 h
T6 sequence (whole entry): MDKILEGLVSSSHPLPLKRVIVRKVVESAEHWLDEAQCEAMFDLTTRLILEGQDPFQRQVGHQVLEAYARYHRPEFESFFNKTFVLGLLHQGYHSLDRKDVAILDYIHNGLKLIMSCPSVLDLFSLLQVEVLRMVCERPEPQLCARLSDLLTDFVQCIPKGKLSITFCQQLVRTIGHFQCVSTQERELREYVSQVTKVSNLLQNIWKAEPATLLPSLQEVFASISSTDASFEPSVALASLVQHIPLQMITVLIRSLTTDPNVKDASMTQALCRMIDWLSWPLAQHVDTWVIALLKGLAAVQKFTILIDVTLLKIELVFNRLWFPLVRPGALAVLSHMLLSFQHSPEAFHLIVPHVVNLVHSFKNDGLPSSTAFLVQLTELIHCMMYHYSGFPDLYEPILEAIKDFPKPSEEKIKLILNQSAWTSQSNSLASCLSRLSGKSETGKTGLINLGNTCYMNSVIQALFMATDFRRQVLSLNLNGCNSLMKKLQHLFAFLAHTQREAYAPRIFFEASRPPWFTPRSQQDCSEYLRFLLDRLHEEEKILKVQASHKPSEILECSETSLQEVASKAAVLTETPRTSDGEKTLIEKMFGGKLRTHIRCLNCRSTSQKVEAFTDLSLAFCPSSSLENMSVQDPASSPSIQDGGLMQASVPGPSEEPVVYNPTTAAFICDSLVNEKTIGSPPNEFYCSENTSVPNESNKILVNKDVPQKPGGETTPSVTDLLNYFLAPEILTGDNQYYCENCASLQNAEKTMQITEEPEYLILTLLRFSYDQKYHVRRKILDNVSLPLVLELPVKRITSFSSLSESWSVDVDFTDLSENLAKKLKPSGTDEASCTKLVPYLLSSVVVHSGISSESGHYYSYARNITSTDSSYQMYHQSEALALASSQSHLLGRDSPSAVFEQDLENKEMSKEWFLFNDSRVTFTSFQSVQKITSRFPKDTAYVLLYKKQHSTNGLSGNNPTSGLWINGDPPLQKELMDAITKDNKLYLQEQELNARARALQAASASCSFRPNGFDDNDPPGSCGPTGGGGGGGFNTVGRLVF
Procedure, shortened: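 Values are average ratios of compound to vehicle from an unpaired t-test, limited to proteins with at least two unique peptides. HEK293T lysate (495 µg per sample, in Tris/CHAPS/IGEPAL buffer with protease inhibitors) was exposed in triplicate to a concentration series of compound or to vehicle for 3 h, then to Biotin-Ahx-Ub-VS at 0.5 µM final for 1 h. Labelled deubiquitinases were enriched on NeutrAvidin, digested with LysC and trypsin, and analysed by diaPASEF LC-MS/MS. Ratios are given on a log2 scale from Spectronaut label-free protein quantities normalised to the global median.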

Measured: log2 ratio of Biotin-Ahx-Ub-VS probe labelling

O=C(CCl)N[C@H]1CC[C@@H](CO)CC1
inactive: ALG13 0.27 | ATXN3 -0.868 | EIF3F -0.486 | EIF3H 0.0529 | FAM105A -0.00946 | OTUB1 -0.626 | OTUD4 -0.852 | OTUD5 -0.686
active: BAP1 -1.34

O=C(CCl)NC1CCCc2ccccc21 (stereo not drawn)
inactive: USP38; compound concentration: 0.78uM -0.0722 | USP38; compound concentration: 1.56uM -0.0473 | USP38; compound concentration: 3.13uM -0.124 | USP38; compound concentration: 6.25uM -0.102 | USP38; compound concentration: 12.5uM -0.214 | USP38; compound concentration: 25uM -0.157 | USP38; compound concentration: 50uM -0.0382 | USP38; compound concentration: 100uM -0.104 | USP38; compound concentration: 200uM -0.148
